# Screening results deposited in PubChem BioAssay by several laboratories.
# The list is not random: actives were taken first. Their share in the collection is about 1.3%.
# S1P4 antagonist: human S1P4 receptor antagonism; AID 1510; S1P4-expressing cells, antagonist mode, reporter read-out; inhibition, % at 4.98 µM; 220,000 compounds, 0.26% hits; O95977; in the data active = inhibition above about 29%;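 note: 0% = wells stimulated with agonist and 100% = vehicle wells without agonist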
# Target sequence (O95977 whole entry, looked up): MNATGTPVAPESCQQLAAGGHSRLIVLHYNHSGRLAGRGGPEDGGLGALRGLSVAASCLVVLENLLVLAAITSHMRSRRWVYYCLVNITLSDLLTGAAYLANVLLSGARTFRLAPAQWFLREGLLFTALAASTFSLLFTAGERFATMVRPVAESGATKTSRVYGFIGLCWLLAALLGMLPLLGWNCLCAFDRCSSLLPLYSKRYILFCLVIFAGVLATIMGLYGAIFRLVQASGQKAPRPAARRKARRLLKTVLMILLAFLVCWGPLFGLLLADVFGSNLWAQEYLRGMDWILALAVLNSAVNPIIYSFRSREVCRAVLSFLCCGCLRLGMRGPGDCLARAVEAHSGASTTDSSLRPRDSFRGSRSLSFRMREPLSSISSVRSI
# PERK inhibitor: blocks human PERK kinase; Q9NZJ5; CHO PERK-DD fusion, SEAP luminescence translation reporter; inhibition, % at 5.6 µM; 220,000 compounds, 0.17% hits; AID 1416;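 active = inhibition above the mean inhibition of all tested compounds plus 3 SD, set separately per screening campaign, cut at about 2.9% in these data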;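 note: PERK kinase domain activated by AP20187 dimerizer at 100 nM; 0% = DMSO with dimerizer and 100% = rapamycin at 8.4 µM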
# S1P3 antagonist: blocks the human S1P3 receptor; Q99500; CHO S1P3 NFAT-BLA reporter, FRET fluorescence, antagonist mode; inhibition, % at 4.98 µM; 170,000 compounds, 0.27% hits; AID 485;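 active = inhibition above the plate cutoff, the mean inhibition of test wells on that plate plus 3 SD, cut at about 28% in these data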;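 note: cells challenged with S1P at its EC80 of 0.8 µM; blue over green emission ratio from cleaved BLA substrate after 4 h stimulation; 0% = S1P-stimulated wells and 100% = unstimulated DMSO-only wells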
# S1P4 ag: human S1P4 receptor agonism | O95977 | AID 1509 | S1P4-expressing cell line, agonist reporter assay | 220,000 compounds, 0.35% hits | activation, % at 4.98 µM; in the data active = activation above about 11%;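 note: 0% = DMSO vehicle and 100% = reference agonist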
# m-calpain inh: blocks pig calpain II enzyme activity. purified calpain II, fluorogenic peptide substrate, 30 min. inhibition, % at 16 µM. 220,000 compounds, 0.37% hits;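 active = inhibition above about 50%, limit read from the data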
# The depositor's hits bear a star; i = inactive; nt = no result given.
SMILES,S1P4 antagonist,PERK inhibitor,S1P3 antagonist,S1P4 ag,m-calpain inh
COc1cccc2cc(C(C)=O)c(=O)oc12,-15,1,-11,1,-2
O=C(O)CCCCCCCCCCP(=O)(c1ccccc1)c1ccccc1,-5,1,0,0,-15
O=C(O)c1ccc(N/N=C/c2ccc(OC(=O)c3cccc(Cl)c3)cc2)cc1,0,0,-2,1,55*
CCCCCCCCCCCCCCCC[n+]1ccc(C(N)=O)cc1,-5,0,-9,0,72*
O=C(Nc1ccc(Cl)c(Cl)c1)c1ccc(Cn2cc(Cl)cn2)cc1,-26,0,-21,0,53*
COc1ccccc1NC(=O)COc1ccc(/C=N/NC(=O)CSCc2cc(C)cc(C)c2)cc1,-2,1,-16,-2,-34
COc1ccc(OC)c(NS(=O)(=O)c2ccc(Cl)nc2)c1,-11,0,-6,0,24
Cc1cc(C)n(C(=O)Cn2nc([N+](=O)[O-])c(Br)c2C)n1,0,1,-10,2,-10
Cc1ccc(CNC(=O)CCCCCNc2nc(=S)[nH]c3ccccc23)cc1,-5,0,0,-1,61*
COc1ccc(N2CCN(CC(=O)Nc3c(C)cc(C)cc3C)CC2)cc1,10,1,-20,2,-31
C=CCC1(NCc2ccco2)CCN(CC)CC1,-4,1,7,-2,-25
COC(=O)c1ccc(N2C(=O)CC(Sc3n[nH]c(C)n3)C2=O)cc1 (stereo not drawn),0,0,-30,-2,-28
COc1ccc(-c2nc(-c3ccccc3OC)no2)cc1OC,24,0,54*,1,-10
CCCc1nc(SCC(=O)N2CCCc3ccccc32)c2c(=O)n(C)c(=O)n(C)c2n1,6,0,-14,-2,62*
COc1ccc(F)cc1C(=O)C1CCCN(Cc2c(C)n(C)n(-c3ccccc3)c2=O)C1 (stereo not drawn),-14,1,-20,2,-71
CCn1c2c(c(=N)c3c1CCC3)CCCC2,-8,1,-11,2,4
COc1cccc(N2C(=O)C(CC(=O)Nc3ccc(F)cc3)N(C3CCCCC3)C2=O)c1 (stereo not drawn),13,-1,103*,0,1
CCc1cccc(C)c1NC(=O)CO/N=C(\C)c1cc2ccccc2o1,-36,0,-9,0,36
O=c1cc2oc3cc(O)c(O)cc3c(-c3ccccc3O)c-2cc1O,12,3.1*,-2,-1,10
COc1ccc(-c2cc(C(F)(F)F)nc(S(=O)(=O)CCCC(=O)Nc3cccnc3Cl)n2)cc1OC,29*,1,-19,0,-53
Cc1ccc(-n2c(=O)c(C#N)cc3c(=O)n4ccccc4nc32)cc1,-10,0,-20,2,-469
COC(=O)c1ccc(OC)c(CSc2nnc(COc3ccc(Cl)cc3)o2)c1,-21,-1,-4,1,51*
O=C(c1ccc(N2CCCCS2(=O)=O)cc1)N1CCN(c2ccc(N3CCOCC3)nn2)CC1,0,3.0*,-26,1,-408
COc1ccc(S(=O)(=O)N2CCN(S(=O)(=O)c3ccc(C(F)(F)F)cc3)CC2)cc1C,-10,0,3,0,-8
CCc1nnc(NC(=O)CSc2nnc(-c3ccncc3)n2C)s1,-15,3.3*,nt,0,28
SMILES,S1P4 antagonist,PERK inhibitor,S1P3 antagonist,S1P4 ag,m-calpain inh
CC(=O)Nc1ccc(S(=O)(=O)Nc2cccc3[nH]ncc23)cc1,-5,0,1,0,51*
C=CCNC(=S)Nc1cccc2ccccc12,2,3.0*,nt,-1,-1
CN(C)C(=O)N(CCCN1CCOCC1)Cc1cccc2ccccc12,0,-1,6,-1,-19
O=C(Nc1ccc2nc(-c3ccco3)c(-c3ccco3)nc2c1)NC1CC1,2,0,nt,1,-164
CCOC(=O)c1cn(C2CC2)c2c(F)c(F)c(F)cc2c1=O,-2,1,-3,1,-6
O=C1c2oc3ccc(Br)cc3c(=O)c2C(c2cccnc2)N1Cc1ccco1 (stereo not drawn),nt,nt,95*,nt,nt
CCOc1ccc(CN2CCN(Cc3cccn3-c3nccs3)CC2CCO)cc1 (stereo not drawn),12,-2,-8,-1,24
NS(=O)(=O)c1ccc(N2N=C(c3ccccc3)CC2c2cccc(F)c2)cc1 (stereo not drawn),-14,1,-11,11,-349
